Assay [1] can be described thus: qHTS profiling for inhibitors of Plasmodium falciparum proliferation (AID 504749). Further: nearly all actives have a fitted effect of over 60% in size.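 On activity, negative = inhibition: 0% = DMSO vehicle and full inhibition = artemisinin control.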 The settings on record: P. falciparum in erythrocytes, SYBR Green DNA, 72 h. The method in brief:
(§1)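 Readout was DNA-dye fluorescence from lysed cultures, ex 485/em 535 nm. Parasitized red cells had grown 72 h with compound; data scaled between 0.29 uM artemisinin and DMSO wells and corrected using vehicle-only plates.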
A general note: qHTS replaces the single test concentration by a dilution series.

The subject of another assay is 3D7. Described as above. The settings on record: P. falciparum in erythrocytes, SYBR Green DNA, 72 h; series mostly up to 28.7 µM. The method in brief: as §1
A further assay has as its system 7G8. Described as above. As to conditions: P. falciparum in erythrocytes, SYBR Green DNA, 72 h; series mostly up to 28.7 µM. An outline of the steps: as §1
The next assay relates to AA1029. The description is as above. As to conditions: P. falciparum in erythrocytes, SYBR Green DNA, 72 h; series mostly up to 28.7 µM. An outline of the steps: as §1
Another assay concerns AS120. Described as above. The settings on record: P. falciparum in erythrocytes, SYBR Green DNA, 72 h; series mostly up to 28.7 µM. An outline of the steps:
as §1

A further assay concerns ATS189. Described as above. The settings on record: P. falciparum in erythrocytes, SYBR Green DNA, 72 h; series mostly up to 28.7 µM. An outline of the steps:
as §1

[2] abbreviates: at 28.7 µM (top of the series), parasite line A.
Setting [3] is: at 28.7 µM (top of the series), parasite line B.

Results filed as inconclusive are left out. Values without a mark were called inactive. Calls of active or inactive are those of the source. The call rests on the fitted dose curve; in most records, active means well fitted inhibition curve with a large enough effect; inconclusive means small, poorly fitted or top-dose-only effect; inactive means flat fitted curve, though single readings scatter.
Potency means the concentration at half of the fitted maximal effect.

On to `Nc1nc(N)c(-c2ccccc2)s1`, for which the activity, negative = inhibition is 18.4% in assay [1] (setting [2]) and 11.9% in assay [1] (setting [3]). Moreover, the Potency entry in the assay with 3D7, in the assay on 7G8, with AA1029, with AS120 and with ATS189 was “inactive” in each case.
Turning to `CCc1ccc(C(=O)C(C)CN2CCCCC2)cc1` (stereo not drawn), the activity, negative = inhibition in assay [1] (setting [2]) is 2.55%; in assay [1] (setting [3]), 6.09%. The Potency result in the assay on 3D7, in the assay on 7G8, with AA1029, in the assay with AS120 and in the assay on ATS189 was “inactive” in each case.
With `CC(C)(C)NC[C@H](O)COc1cccc2c1CCCC2=O`, the activity, negative = inhibition in assay [1] (at 12.8 µM (top of the series), parasite line A) is 5.04%; in assay [1] (at 12.8 µM (top of the series), parasite line B) it was 7.33%. Further, the Potency entry in the assay on 3D7, in the assay with 7G8, in the assay with AA1029, in the assay on AS120 and in the assay on ATS189 was “inactive” in each case.
Take `CC(=O)N[C@@H](CCC(=O)O)C(=O)O`: the activity, negative = inhibition in assay [1] (setting [2]) is 4.59%; in assay [1] (setting [3]), 2.94%. Further, the Potency entry in the assay with 3D7, with 7G8, in the assay on AA1029, with AS120 and in the assay on ATS189 was “inactive” throughout.
In the case of `Cc1ccc(S(=O)(=O)NC(=O)NC2CCCC2)cc1`, the values for the activity, negative = inhibition in assay [1] (setting [2]) and in assay [1] (setting [3]) were 11.1% and 9.92%, respectively. Also, the Potency result in the assay with 3D7, in the assay on 7G8, with AA1029, in the assay with AS120 and with ATS189 was “inactive” in each case.
`O=C(c1ccc(F)cc1)C1CCN(CCn2c(=S)[nH]c3ccccc3c2=O)CC1`: the Potency in assay [1] (parasite line A) was 5.01 µM (active); in assay [1] (parasite line B), 10 µM (active); in the assay on 3D7 it was 11.2 µM (active); in the assay on 7G8, 2.24 µM (active); in the assay on AA1029, 4.47 µM (active); with AS120 it was 2.82 µM (active). Also, the Potency in the assay on ATS189 was 6.31 µM (active).
Regarding `CC(C)Cc1ccc(CC(=O)O)cc1`, the activity, negative = inhibition in assay [1] (setting [2]) was 5.78%; in assay [1] (setting [3]), 6.05%. Also, the Potency result with 3D7, in the assay with 7G8, in the assay with AA1029, in the assay on AS120 and with ATS189 was “inactive” in each case.
`NS(=O)(=O)c1ccc(Cl)c(S(N)(=O)=O)c1`: the results for the activity, negative = inhibition in assay [1] (setting [2]) and in assay [1] (setting [3]) were 8.67% and 14.1%, respectively. Moreover, the Potency result with 3D7, with 7G8, in the assay with AA1029, in the assay with AS120 and in the assay on ATS189 was “inactive” in each case.
`CN(Cc1ccc(C(C)(C)C)cc1)Cc1cccc2ccccc12`: the results for the activity, negative = inhibition in assay [1] (setting [2]) and in assay [1] (setting [3]) were -10% and -26.9%, respectively. For the same compound, the Potency entry in the assay with 3D7, with AA1029, in the assay with AS120 and in the assay on ATS189 was “inactive” throughout. The Potency with 7G8 is 11.2 µM (active).
On to `CCCCNC(=O)NS(=O)(=O)c1ccc(N)cc1`, for which the results for the activity, negative = inhibition in assay [1] (setting [2]) and in assay [1] (setting [3]) were 5.61% and 12.3%, respectively. Further, the Potency result in the assay on 3D7, with 7G8, in the assay with AA1029, with AS120 and in the assay on ATS189 was “inactive” each time.
Consider `O=C(O)P(=O)(O)O`, for which the activity, negative = inhibition in assay [1] (setting [2]) was 3.96%; in assay [1] (setting [3]), -2.94%. Moreover, the Potency result in the assay on 3D7, in the assay with 7G8, with AA1029, with AS120 and in the assay with ATS189 was “inactive” throughout.
With `c1ccc(-c2nc[nH]c2-c2ccccc2)cc1`, the activity, negative = inhibition was 7.29% in assay [1] (setting [2]) and -4.58% in assay [1] (setting [3]). Also, the Potency result with 3D7, in the assay with 7G8, in the assay with AA1029, with AS120 and in the assay on ATS189 was “inactive” each time.
In the case of `Oc1ccccc1C=NCc1ccccc1`, the activity, negative = inhibition in assay [1] (setting [2]) was 2.18%; in assay [1] (setting [3]), -16.9%. Besides, the Potency result with 3D7, in the assay on 7G8, with AA1029, in the assay with AS120 and in the assay with ATS189 was “inactive” throughout.
`O=C(O)C(Cc1cc(I)c(O)c(I)c1)c1ccccc1` (stereo not drawn): the activity, negative = inhibition is -3.64% in assay [1] (setting [2]) and 7.72% in assay [1] (setting [3]). Moreover, the Potency entry with 3D7, in the assay on 7G8, with AA1029, with AS120 and in the assay with ATS189 was “inactive” each time.
On to `CCOc1cc(OCC)c(C(=O)CCC(=O)O)cc1OCC`, for which the figures for the activity, negative = inhibition in assay [1] (setting [2]) and in assay [1] (setting [3]) were 5.68% and 1.04%, respectively. For the same compound, the Potency entry in the assay on 3D7, in the assay on 7G8, with AA1029, with AS120 and in the assay with ATS189 was “inactive” throughout.
For the compound `CCOC(=O)c1c(N)sc2c1CCN(Cc1ccccc1)C2`, the Potency in assay [1] (parasite line A) was 10 µM (active); in assay [1] (parasite line B) it was 5.01 µM (active); in the assay on 3D7, 11.2 µM (active); in the assay on 7G8 it was 6.31 µM (active); in the assay with AA1029, 5.01 µM (active); with AS120 it was 8.91 µM (active). The Potency in the assay on ATS189 was 7.94 µM (active).
For the compound `Cc1cccc(C)c1NC(=O)CN1CCCC1`, the activity, negative = inhibition was -5.07% in assay [1] (setting [2]) and 5.99% in assay [1] (setting [3]). The Potency entry with 3D7, in the assay with 7G8, in the assay on AA1029, in the assay on AS120 and in the assay with ATS189 was “inactive” in each case.
For the compound `CC(=O)NC(=O)c1ccccc1O`, the activity, negative = inhibition is -1.16% in assay [1] (setting [2]) and 7.59% in assay [1] (setting [3]). The Potency result with 3D7, in the assay with 7G8, in the assay with AA1029, in the assay with AS120 and in the assay on ATS189 was “inactive” each time.
Consider `CCCCCCCC/C=C\CCCCCCCCN`, for which the values for the activity, negative = inhibition in assay [1] (setting [2]) and in assay [1] (setting [3]) were 9.32% and 3.75%, respectively. In addition, the Potency result with 3D7, in the assay on 7G8, in the assay on AA1029, with AS120 and in the assay on ATS189 was “inactive” in each case.

(Values after PubChem BioAssay (NCATS).)
